Screening results: PubChem BioAssay, The Scripps Research Institute Molecular Screening Center
M1 antag – human CHRM1 antagonism. P11229. CHO-K1 hM1, Fluo-8 calcium fluorescence, ACh EC80 antagonist. inhibition, % at 3 µM. 360,000 tested, 1.3% active. AID 588852;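 active = percent inhibition above its own plate's cutoff, namely the mean of that plate's compound wells plus 3 SD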;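 note: peak over basal fluorescence ratio during 140 s after agonist addition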
Target sequence (P11229 whole entry, looked up): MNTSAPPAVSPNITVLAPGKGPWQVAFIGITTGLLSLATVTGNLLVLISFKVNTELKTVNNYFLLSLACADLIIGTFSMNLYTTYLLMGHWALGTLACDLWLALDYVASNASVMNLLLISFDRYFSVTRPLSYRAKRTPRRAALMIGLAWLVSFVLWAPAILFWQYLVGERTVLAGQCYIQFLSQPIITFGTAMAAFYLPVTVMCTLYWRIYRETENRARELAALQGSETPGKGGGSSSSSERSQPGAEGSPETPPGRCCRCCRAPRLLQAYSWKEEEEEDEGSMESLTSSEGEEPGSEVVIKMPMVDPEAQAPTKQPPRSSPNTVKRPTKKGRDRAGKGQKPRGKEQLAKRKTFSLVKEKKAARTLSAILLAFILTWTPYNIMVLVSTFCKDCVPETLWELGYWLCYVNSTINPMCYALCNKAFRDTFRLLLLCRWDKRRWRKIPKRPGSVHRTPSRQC
M1 ag parental – nonselective activator or artifact in parental CHO-K1 cells; Fluo-8 calcium fluorescence; scaled to maximal ATP response, vehicle zero; activation, % at 3 µM; 360,000 tested, 0.48% active; in the data active = activation above about 15%;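 note: untransfected CHO-K1 host cells lacking M1 receptor as counterscreen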
M1 PAM – positive allosteric modulators of human M1 muscarinic receptor; P11229; CHO-K1 hM1, Fluo-8 calcium fluorescence, ACh EC20; 0% = ACh EC20, 100% = maximal ACh; activation, % at 3 µM; 360,000 tested, 0.088% active; AID 588819; in the data active = activation above about 19%, passing the limit was not always enough
CHRM1 agonist – agonists of human M1 muscarinic receptor. AID 588814. activation, % at 3 µM. CHO-K1 hM1, Fluo-8 calcium fluorescence, agonist mode; 0% DMSO, 100% acetylcholine EC100. 360,000 tested, 0.33% active;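 active = activation above the run's mean compound activation plus 3 SD, cut at about 16% in these data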;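 note: peak over basal fluorescence ratio within a 140 s kinetic read after compound addition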
M1 PAM parental – counter-screen for M1 PAMs: effect in parental CHO-K1 cells; AID 602247; activation, % at 3 µM; 360,000 tested, 0.02% active; ATP EC20, Fluo-8 calcium fluorescence; 0% at ATP EC20, 100% at ATP max;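 active = activation above the run cutoff, the mean activation of all test compounds plus 3 SD, cut at about 40% in these data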;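 note: peak over basal fluorescence ratio in a 140 s read after ATP addition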
CHO-K1 Ca antag – nonselective inhibitor or artifact in parental CHO-K1 cells | 360,000 tested, 0.6% active | ATP-induced calcium, Fluo-8 fluorescence | AID 602250 | inhibition, % at 3 µM;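 active = inhibition above a per-plate cutoff, the plate's mean sample inhibition plus 3 SD, cut at about 24% in these data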
Of the large screens only hits and unclear results are named; the others gave an inactive call. Shown are actives, neighbours in structure and some others; about 2.3% of the full set was active somewhere.

CCCn1ncc(CN2CCCC(C(=O)c3cccc(OC(C)C)c3)C2)c1C (stereo not drawn)	M1 antag 99
CCOC(=O)N1CCN(C(=O)CSCC(=O)Nc2nc(-c3ccc(-c4ccccc4)cc3)cs2)CC1	M1 antag 48
CCC(=O)N1CCC1(C)C(=O)NCc1ccc(SC)cc1 (stereo not drawn)	none
CN(C)CCNC(=O)Nc1ccc(F)cc1F	none
C#Cc1cccc(Nc2nc(NCCOC)nc3ccsc23)c1	none
Oc1ccc(Br)cc1C1Nc2ccccc2S1 (stereo not drawn)	none
CCOC(=O)c1ccc(NC(=S)NCC(O)c2ccccc2)cc1 (stereo not drawn)	M1 antag 34.4
NCCCC[C@H]1CN=C(N)N1CCC12CC3CC(CC(C3)C1)C2	M1 antag 59
O=C(CN1CCCC1)N1c2ccccc2Sc2ccccc21	M1 antag 97
O=C(CCc1ccccc1)NNC(=O)c1ccncc1	none
COc1ccc(-c2ccc(C(=O)N3CCN(C)CC3)c3occc23)c(C)c1	CHO-K1 Ca antag 32.4
Cc1cnc(C(=O)OCC(=O)N2c3ccccc3NC(=O)C2(C)C)cn1	none
Cn1cnc2cc(NC(=O)c3cccs3)ccc21	none
Cc1nnc(N2CCCC(C(=O)NCc3ccc(OC(C)C)cc3)C2)c2nn(-c3ccccc3)c(C)c12 (stereo not drawn)	M1 antag 41.2
CC(C)(C)Cc1c(-c2ccc(Cl)cc2)nc2ccc(Cl)cn12	M1 antag 28
CCC(CC)C(=O)Nc1cccc(C(=O)Nc2ccc(OC)cc2[N+](=O)[O-])c1	CHRM1 agonist 23
CC(OC(=O)/C(C#N)=C/c1ccc(N(C)C)cc1)C(=O)N(C)Cc1ccccc1 (stereo not drawn)	M1 antag 30.2
Cn1c(-c2ccccc2)cnc1NCc1cccc([N+](=O)[O-])c1	M1 antag 36
Cc1cc(-c2ccc(C)c(S(=O)(=O)NCC3CCN(Cc4ccccc4F)CC3)c2)on1	M1 antag 55.1
CCOC(=O)C1(C)CCN1C(=O)c1cc(C)n(C(C)(C)C)n1 (stereo not drawn)	none
Cc1cc(Nc2ccccc2)nn1C(=O)c1ccc(Br)cc1	CHO-K1 Ca antag 25
Cc1cccc(CCNS(=O)(=O)c2ccc3c(c2)NC(=O)C(C)S3)c1 (stereo not drawn)	none
CCCCn1c(N)c(N(CC(C)C)C(=O)Cc2ccc(S(=O)(=O)N3CCOCC3)s2)c(=O)[nH]c1=O	CHRM1 agonist 17
CC(C)(C)c1cc(CCC(=O)NNC(=S)NC(=O)c2ccccc2)cc(C(C)(C)C)c1O	M1 antag 49, M1 ag parental 56, CHRM1 agonist 81, CHO-K1 Ca antag 30
Cc1coc2c(C)c3oc(=O)c(CCC(=O)N(C)CC(=O)O)c(C)c3cc12	none
Cc1cc(/C=C2\SC(=S)N(Cc3ccco3)C2=O)c(C)n1-c1cccnc1	none
COc1ccc(C(C)(C)C)cc1NC(=O)CCc1c(C)noc1C	none
COc1cc(CN(C)CC2CCCN(CCc3cccc(C(F)(F)F)c3)C2)ccc1O (stereo not drawn)	M1 antag 49
CN(C)S(=O)(=O)c1ccc(Cl)c(NC(=O)COC(=O)CNS(=O)(=O)c2c(F)cccc2F)c1	none
N#C/C(=C(/O)CN1CCCC1)c1nc(-c2ccccc2)cs1	none
COCCN(C(=O)COC(=O)CCc1ccccc1)c1c(N)n(Cc2ccccc2)c(=O)[nH]c1=O	none
CCOc1ccccc1CN1CCN(CC2=Cc3cc(OC)ccc3OC2)CC1CCO (stereo not drawn)	M1 antag 34.4
CCOC(=O)[C@H]1[C@H]2COc3ccc(OC)cc3[C@@H]2N2C(=O)c3cc(OC)c(OC)cc3NC(=O)[C@@]12C	none
COc1cc(/C=N/NS(=O)(=O)c2ccccc2)c(OC)c(OC)c1	M1 ag parental 16.3
O=C(Nc1ccccc1)N1CCN(c2nc(-c3ccccc3)ns2)CC1	M1 antag 32
COc1cccc(CN(C)C(=O)CN2C(=O)NC(c3ccccc3)(c3ccccc3)C2=O)c1	none
COc1ccccc1Oc1ccc(S(=O)(=O)N2CCCCC2)cc1NC(=O)CCNC(C)=O	none
c1ccc(N2CCN(CC3CCCCC3)CC2)cc1	none
CN1CCN(c2ccc(NC(=O)c3ccc(Oc4ccccc4)cc3)cc2)CC1	M1 antag 46
